Rab9 prom act: qHTS Assay for Rab9 Promoter Activators | Huh7 Rab9 promoter-luciferase reporter, luminescence, 24 h | Potency, µM (doses to about 9.22 µM), for the others: at the top dose activation, negative = inhibition, most hits filed as activators | actives 2.8% (n = 320,000); note: % of control where 0% means no effect; nearly all actives have a fitted effect of over 60% in size
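Cell-based reporter: Huh7 stable for Rab9 promoter-driven luciferase, plated in reduced-serum medium with 10% FBS at 1500 cells/well, compound-treated 24 h at 37 °C, luminescence read after 10 min reagent.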
FLuc modulator: qHTS profiling assay for firefly luciferase inhibitor/activator using purifed enzyme and Km concentrations of substrates (counterscreen for miR-21 project) | Luciferin 4-monooxygenase (Photinus pyralis), P08659 | purified FLuc, Km substrates, luminescence inhibition | Potency, µM (titrated, usually from 57.5 µM), for inactives: top-dose activity change, negative = inhibition, most hits filed as inhibitors | actives 6.9% (n = 360,000) | AID 588342, 2011;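 note: plate controls were vehicle for no effect and reference inhibitor for full effect; nearly all actives have a fitted effect of over 55% in size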
Target sequence (P08659 whole entry, looked up): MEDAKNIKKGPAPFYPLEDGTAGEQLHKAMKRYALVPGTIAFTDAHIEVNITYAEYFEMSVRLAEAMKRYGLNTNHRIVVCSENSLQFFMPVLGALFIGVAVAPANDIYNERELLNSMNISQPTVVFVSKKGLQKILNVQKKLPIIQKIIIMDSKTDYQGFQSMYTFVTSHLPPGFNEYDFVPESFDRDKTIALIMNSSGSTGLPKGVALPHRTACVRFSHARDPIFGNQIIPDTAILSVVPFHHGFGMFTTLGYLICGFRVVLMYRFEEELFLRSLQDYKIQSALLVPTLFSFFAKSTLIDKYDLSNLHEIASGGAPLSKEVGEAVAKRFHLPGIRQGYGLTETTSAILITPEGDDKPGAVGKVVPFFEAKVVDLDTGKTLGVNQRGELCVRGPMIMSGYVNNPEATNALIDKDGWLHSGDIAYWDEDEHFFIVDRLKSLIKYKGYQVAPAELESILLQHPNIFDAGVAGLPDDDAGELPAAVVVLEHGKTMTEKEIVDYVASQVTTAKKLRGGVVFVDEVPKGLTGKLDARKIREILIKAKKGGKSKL
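Purified P. pyralis luciferase (10nM final) with 10uM D-luciferin and 10uM ATP (Km levels) in 50mM Tris acetate pH 7.5, 10mM Mg acetate, 0.01% Tween-20, 0.05% BSA; qHTS 6-point titration, ~60 µM downward; luminescence read.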
NPC1 promoter act: qHTS Assay for NPC1 Promoter Activators; Huh7 NPC1 promoter luciferase reporter, 24 h; Potency, µM (top dose mostly 9.22 µM), for the others: top-dose activation, most hits filed as activators; actives 2.4% (n = 320,000); note: % of control where 0% means no effect; nearly all actives have a fitted effect of over 60% in size
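Readout is luciferase luminescence, reflecting NPC1 promoter activation in stably transfected Huh7 cells after 24 h compound exposure at 37 °C in reduced-serum medium with 10% FBS.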
ELG1 genotoxic: qHTS screen for small molecules that induce genotoxicity in human embryonic kidney (HEK293T) cells expressing luciferase-tagged ELG1 | AID 504466, 2011 | actives 1.3% (n = 330,000) | HEK293T ELG1-luciferase reporter, luminescence, 16 h | Potency, µM (series often up to 46 µM), for inactives: at the highest dose activity change, positive = activation, actives largely listed as activators; note: % of control where 0% means no effect; nearly all actives have a fitted effect of over 60% in size
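After overnight (16 hr) compound treatment at 37 °C, ELG1-luciferase HEK293T cells were lysed with ONE-Glo; luminescence quantified 30 min later at room temperature.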
ELG1 repair inh: qHTS screen for small molecules that inhibit ELG1-dependent DNA repair in human embryonic kidney (HEK293T) cells expressing luciferase-tagged ELG1. HEK293T ELG1-luciferase reporter, luminescence, 16 h; DNA damage induced by 5-fluorouridine. Potency, µM (top dose mostly 46.1 µM), for the others: at the highest dose activity change, negative = inhibition, hits mostly inhibitors. actives 2.3% (n = 330,000). AID 504467, 2011; note: % is set by controls: 0 for no effect and ±100 for the full control effect; nearly all actives have a fitted effect of over 55% in size
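HEK293T cells expressing luciferase-tagged ELG1 (2,000/well) received 5-Fluorouridine plus compound or DMSO for 16 hr at 37 °C. Luciferase was read by ONE-Glo luminescence after 30 min at room temperature.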
SMN2 splice up: qHTS Assay for Enhancers of SMN2 Splice Variant Expression. actives 2.8% (n = 210,000). AID 1458, 2008. HEK293 SMN2-luciferase splicing reporter, luminescence, 30-36 h. Potency, µM (series often up to 46.1 µM), for the others: at the top dose activity change, positive = activation, most hits filed as activators; note: % of control where 0% means no effect; nearly all actives have a fitted effect of over 55% in size
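HEK293 cells carry an SMN2 […]–luciferase reporter in which exon 7 inclusion puts luciferase in frame. Cells were plated 10-12 h before compound addition, then incubated 30-36 h at 37C. ONE-Glo luminescence was read; sodium butyrate at 4.5 mM final served as control.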
* marks the source's active call; other numbers are inactive results; ? = inconclusive; nt = no result shown; [ ] = remark or other dose. In the library only some 9.2% were active in any assay of this set; here they are far more common. Calls come from the whole dose curve; as a rule, active = well fitted curve in the direction sought with a large enough effect; inconclusive = small, poorly fitted or top-dose-only effect, or another doubt; inactive = no such curve, though single readings can be large; an effect the other way counts as inactive or inconclusive. Potency is the fitted concentration of half-maximal effect.

SMILES	Rab9 prom act	FLuc modulator	NPC1 promoter act	ELG1 genotoxic	ELG1 repair inh	SMN2 splice up
Cc1ccc(CNc2ncnc3c2cnn3-c2ccccc2)cc1	16%	-12%	5%	7%	24%	-18%
CN1CCc2c(sc(NC(=O)Cc3ccccc3)c2C(N)=O)C1	6%	5%	1%	5%	7%	nt
Cc1cccc(/C=C/c2ccccc2)n1	11µM*	nt	13µM*	nt	nt	?
COc1ccc2[nH]c(C)c(CCN(Cc3cccs3)C(=S)Nc3cccc(F)c3)c2c1	-8%	1%	0%	-4%	16µM*	-66%
CC(=O)Nc1ccc(NC(=O)COc2ccc(Br)cc2C)cc1	0%	-1%	2%	11%	7%	-12%
Cc1nn(-c2ccccc2)c(C)c1C(=O)OCC(=O)N1c2ccccc2NC(=O)C1(C)C	-4%	0%	-5%	-18%	18µM*	-2%
CCOc1cnc(-c2ccc(Cl)cc2)o1	15%	21µM*	0%	9%	?	16%
CNC(=O)c1ccc(NC(=O)c2ccc3c(=O)n4c(nc3c2)CCC4)cc1	1%	-10%	-2%	0%	23%	nt
CCc1c(C)nc(Nc2nc(C)c3ccc(OC)cc3n2)[nH]c1=O	?	?	16%	?	?	-23%
Cc1cccc(-c2nc(N)nc(N)n2)c1	?	?	21%	?	?	nt
CCOc1ccc(NC(=S)c2ccc3ccccc3n2)cc1	?	?	3.5µM*	15%	?	nt
CC(C)Cn1c(=O)c2ccccc2n2c(CCC(=O)O)nnc12	6%	0%	1%	0%	6%	nt
COc1ccc(-c2cc(C(=O)N3CCOCC3)no2)cc1OC	22%	?	?	?	?	21%
CC(=O)Nc1cc(C(=O)c2ccccc2)ccc1N1CCOCC1	1%	2%	1%	-2%	13%	-10%
NC(=O)c1nsc(C(=O)N(Cc2ccco2)C(C(=O)NCc2ccc(F)cc2)c2ccc(O)cc2)c1N (stereo not drawn)	-2%	0%	-4%	-19%	12µM*	nt
CCN(CC)C(=O)c1c(NC(=O)c2cccc(C)c2)sc2c1CCC(C)C2 (stereo not drawn)	nt	17µM*	nt	nt	nt	-4%
O=C1/C(=C/c2ccc(O)c(O)c2)Oc2cc(O)ccc21	20%	15µM*	?	15µM*	?	nt
Nc1c(C(=O)Nc2ccccc2Cl)nnn1-c1ccc2c(c1)OCCO2	1.1µM*	1.1µM*	0.79µM*	?	?	nt
O=C(CSc1ccccc1)N1CCc2ccccc21	3.5µM*	6.7µM*	3.5µM*	?	?	18µM*
Cc1n[nH]c(=O)c2c(NC(=O)CSc3nc4ccccc4c(=O)n3CCCOC(C)C)oc(C)c12	-1%	4%	1%	-3%	0%	nt
COC(=O)c1sccc1S(=O)(=O)N(CC(=O)NCc1ccccc1)c1ccc(C)c(C)c1	nt	-4%	nt	nt	nt	nt
COc1ccc(C(=O)NC2CC2)cc1OC1CCN(C(C)CSC)CC1 (stereo not drawn)	-1%	1%	0%	2%	14%	nt
CC1=NN(c2ccccc2)C(=O)/C1=C/c1cc(C)n(C2CC2)c1C	14%	2.4µM*	11%	8%	-5%	7%
CCCn1nc(C(=O)N2CCN(S(=O)(=O)c3ccc(C)c(C)c3)CC2)c2ccccc2c1=O	-5%	0%	-1%	-9%	23µM*	nt
COc1cccc(C(=O)N/N=C(/c2ccccc2)c2ccccn2)c1	-16%	19µM*	-18%	0%	23%	-53%
O=C(/C=C/c1ccc2c(c1)OCO2)N1CCN(c2n[nH]c(=O)[nH]c2=O)CC1	-2%	21µM*	-4%	2%	4%	nt

Screening results from PubChem BioAssay.
